Screening data as filed in PubChem BioAssay.
Compounds with a hit are over-represented: about 3.5% of the library has one in this group of screens.
GDH-TPI counter-1 – counter-screen for M. tuberculosis FBA inhibitors: GDH-TPI coupled enzymes; GDH-TPI coupled enzyme counterscreen, NADH absorbance; inhibition, % at 4.8 µM; 360,000 compounds, 1.2% hits; in the data active = inhibition above about 30%
FBA Mtb inh – inhibitors of M. tuberculosis fructose-bisphosphate aldolase. inhibition, % at 1 µM. P9WQA3. purified M. tuberculosis FBA, fluorescence read-out. 360,000 compounds, 2.3% hits
Rv3671c protease – inhibits the M. tuberculosis serine protease Rv3671c; P9WHR9; inhibition, % at 5.96 µM; 320,000 compounds, 0.048% hits; in the data active = inhibition above about 38%;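 also: extracellular domain of Rv3671c used as enzyme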
UGM FP inh – inhibitors of M. tuberculosis UDP-galactopyranose mutase | P9WIQ1 | purified UGM, fluorescence polarization probe displacement | inhibition, % at 10 µM | 320,000 compounds, 0.06% hits | AID 504406; in the data active = inhibition above about 10%, passing the limit was not always enough
Target sequence (P9WIQ1 whole entry, looked up): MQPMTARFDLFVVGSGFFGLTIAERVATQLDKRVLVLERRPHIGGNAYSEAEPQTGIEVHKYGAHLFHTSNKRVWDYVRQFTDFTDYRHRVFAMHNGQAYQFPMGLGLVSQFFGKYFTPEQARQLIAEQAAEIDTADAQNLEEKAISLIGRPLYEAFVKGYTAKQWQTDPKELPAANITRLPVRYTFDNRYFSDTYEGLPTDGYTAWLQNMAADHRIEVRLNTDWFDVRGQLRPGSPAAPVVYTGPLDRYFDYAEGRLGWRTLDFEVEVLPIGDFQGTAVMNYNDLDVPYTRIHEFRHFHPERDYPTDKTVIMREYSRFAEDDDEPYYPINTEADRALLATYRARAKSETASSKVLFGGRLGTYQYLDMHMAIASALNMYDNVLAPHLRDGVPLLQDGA
Mtb FBA confirm – confirmation of M. tuberculosis fructose-bisphosphate aldolase inhibitors. 5,600 compounds, 78% hits. purified M. tuberculosis FBA, fluorescence read-out. AID 651616. shares compounds with FBA Mtb inh. inhibition, % at 1 µM
GDH-TPI counter-2 – inhibits GDH-TPI coupling enzymes, flagging Mtb FBA hits; GDH-TPI coupled enzyme counterscreen, fluorescence; shares compounds with FBA Mtb inh; AID 652141; inhibition, % at 1 µM; 5,600 compounds, 81% hits; in the data active = inhibition above about 10%
Of the large screens only hits and unclear results are named; the others gave an inactive call (follow-up assays come after a bar, where shown). Rule as the data show it, unless noted: active = inhibition above about 27%; inactive = the rest.

O=C(Nc1ccccc1C(=O)NCc1cccnc1)c1ccccc1F	none
CC1(C(=O)NCc2cccs2)Cc2c(-c3ccccc3)ccnc2O1 (configuration not stated)	none (no result: Rv3671c protease, UGM FP inh)
Cc1cc(=O)oc2cc(OCC(=O)N3CCN(C(=O)c4ccco4)CC3)ccc12	FBA Mtb inh 27.5 | Mtb FBA confirm 78.5 | GDH-TPI counter-2 67.9
Cn1ccc2c(-c3cccc4ccccc34)cc3c(c21)C1CCC3O1 (configuration not stated)	FBA Mtb inh 57.6 (no result: GDH-TPI counter-1, Rv3671c protease, UGM FP inh) | Mtb FBA confirm 60.0 | GDH-TPI counter-2 41.5
COC(=O)C1=C(N)Oc2cc(C)n(CC3CCCO3)c(=O)c2C1c1ccccc1OC (configuration not stated)	none
COc1cc(C(C)n2nnc3ccccc32)ccc1O (configuration not stated)	none (no result: Rv3671c protease, UGM FP inh)
Cc1nc(-c2ccc(NC(=O)c3ccco3)cc2)cs1	none
CCS(=O)(=O)N1CCC2(CC1)OCCN2S(=O)(=O)c1ccc(C)cc1	none
CCN(CC(=O)NCCc1ccc(S(N)(=O)=O)cc1)Cc1ccccc1	none
NS(=O)(=O)c1ccc2nc(NC(=O)Nc3ccc(F)cc3)sc2c1	none
Cc1nc2sc3c(NCc4ccco4)ncnc3c2c2c1COC(C)(C)C2	none
Cc1cccc(C2Nc3ccccc3C(=O)N2c2ccc(F)cc2)n1 (configuration not stated)	FBA Mtb inh 49 | Mtb FBA confirm inactive | GDH-TPI counter-2 inactive
CCN(CC(=O)Nc1ccc(S(=O)(=O)N2CCCCC2)cc1)Cc1ccccc1	none
CC(C)c1nc2oc3c(NCCO)ncnc3c2c2c1COC(C)(C)C2	FBA Mtb inh 88 | Mtb FBA confirm 129 | GDH-TPI counter-2 99
Cc1ccc(-c2nc3c(c(=O)[nH]c(=O)n3Cc3ccccc3)n2C)o1	FBA Mtb inh 36 (no result: Rv3671c protease, UGM FP inh) | Mtb FBA confirm 98 | GDH-TPI counter-2 115
CCCCOc1ccccc1C1C(C(=O)OC)=CN(CC)C=C1C(=O)OC	FBA Mtb inh 62.8 | Mtb FBA confirm inactive | GDH-TPI counter-2 inactive
CCCC(=O)Nc1ccc(N2CCN(S(C)(=O)=O)CC2)cc1	none
COc1ccc(C(=O)NNC(=S)NC(=O)/C=C/c2cccs2)cc1	none
CC(C)c1nc2oc3c(NCC4CCCO4)ncnc3c2c2c1COC(C)(C)C2 (configuration not stated)	none (no result: Rv3671c protease, UGM FP inh)
CCC(=O)Nc1ccc2c(c1)nc1n2CCN(C2CCCCC2)C1	FBA Mtb inh 62 | Mtb FBA confirm 92 | GDH-TPI counter-2 91
Cc1cccc(C=Nc2ccc3c(c2)oc2ccccc23)c1O	FBA Mtb inh 35.6 | Mtb FBA confirm 151.3 | GDH-TPI counter-2 117.3
Cn1ccc2c(-c3ccc(C(N)=O)cc3)cc3c(c21)C1CCC3O1 (configuration not stated)	none (no result: GDH-TPI counter-1, Rv3671c protease, UGM FP inh)
CCOC(=O)c1nc2cc3n(c(C)c-2c1C)C(C)C(C)=C3C (configuration not stated)	FBA Mtb inh 37 | Mtb FBA confirm 63 | GDH-TPI counter-2 50
O=C(NCc1ccc(F)cc1)c1ccc(CS(=O)(=O)Cc2ccccc2F)o1	FBA Mtb inh 55 | Mtb FBA confirm 95 | GDH-TPI counter-2 83
CCc1ccc(CN2C(=O)c3ccccc3C2C(=O)NC(C)CC)cc1 (configuration not stated)	FBA Mtb inh 105 | Mtb FBA confirm 48 | GDH-TPI counter-2 44
C/C(=N\N=C(N)N)c1ccc(Cl)cc1Cl	FBA Mtb inh 28.4 | Mtb FBA confirm 28.7 | GDH-TPI counter-2 17.1
CCOC(=O)c1sc(NC(=O)c2cc3ccccc3o2)nc1C	none
Cn1c(=O)c2c(nc(SCCN3CCCCC3)n2Cc2ccccc2)n(C)c1=O	none
CC1CCN(S(=O)(=O)c2nnc(NC(=O)c3cccc([N+](=O)[O-])c3)s2)CC1	none
CC1(C(=O)NCc2cccs2)Cc2c(-c3ccc4c(c3)OCO4)ccnc2O1 (configuration not stated)	FBA Mtb inh 61 (no result: Rv3671c protease, UGM FP inh) | Mtb FBA confirm 53 | GDH-TPI counter-2 32
CC1(C)CC(=O)C2=C(C1)N(CCN1CCOCC1)C1=C(C(=O)CC(C)(C)C1)C2c1cccc(Cl)c1	FBA Mtb inh 29.9 | Mtb FBA confirm inactive | GDH-TPI counter-2 inactive
O=C(COC(=O)c1ccccc1SCC(=O)NC1CCS(=O)(=O)C1)NC1CCS(=O)(=O)C1 (configuration not stated)	none
O=C(/C=C/c1cccs1)NC(=S)NNC(=O)c1ccccc1O	FBA Mtb inh 28 | Mtb FBA confirm inactive | GDH-TPI counter-2 inactive
COc1ccc(-c2nc3ccc(N4CCCC4)cc3c(=O)[nH]2)cc1OC	FBA Mtb inh 27 | Mtb FBA confirm inactive | GDH-TPI counter-2 inactive
